# Measurements reported in the supplement of paper PMC8728848.
# This excerpt belongs to a sample that is enriched for the strongest signals.
# Legend:
# Experiment in all cases: glycan array binding signal (z-score within array); higher = stronger binding
# Settings in all cases: glycan notation: IUPAC condensed, linker removed
# Gal(b1-4)GlcNAc = system: Gal(b1-4)GlcNAc
# Outline: (§1)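 The binding signal is a Z-score computed within each array. Data were drawn from 3228 arrays in the Consortium for Functional Glycomics database, restricted to those with a known protein sequence. Scores were averaged over arrays of the same protein sequence at different concentrations or buffers, and over linkers, and negative values can be taken as non-binding.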
# Gal3S(b1-3)GalNAc = system: Gal3S(b1-3)GalNAc
# Outline: as §1
# [1] = system: Gal3S(b1-4)[Fuc(a1-3)]Glc6S
# Outline: as §1
# Gal(b1-4)Glc = system: Gal(b1-4)Glc
# Outline: as §1
# Gal3S(b1-4)Glc = system: Gal3S(b1-4)Glc
# Outline: as §1
# Gal(b1-6)Gal = system: Gal(b1-6)Gal
# Outline: as §1
# Gal3S(b1-3)GlcNAc = system: Gal3S(b1-3)GlcNAc
# Outline: as §1
# [2] = system: Gal3S(b1-3)[Fuc(a1-4)]GlcNAc
# Outline: as §1
# Gal3S(b1-4)GlcNAc = system: Gal3S(b1-4)GlcNAc
# Outline: as §1
# [3] = system: Gal3S(b1-4)[Fuc(a1-3)]GlcNAc
# Outline: as §1
substance,measurement,setting,value
"SpGH101 (Streptococcus pneumoniae), Q8DR60",glycan array binding signal (z-score),Gal(b1-4)GlcNAc,-0.157
same,glycan array binding signal (z-score),Gal3S(b1-3)GalNAc,5.02
same,glycan array binding signal (z-score),[1],0.164
LcI (Legionella pneumophila),glycan array binding signal (z-score),Gal(b1-4)Glc,0.081
same,glycan array binding signal (z-score),Gal3S(b1-4)Glc,3.4
"Wza (Escherichia coli), P0A930",glycan array binding signal (z-score),Gal(b1-6)Gal,-0.876
same,glycan array binding signal (z-score),Gal3S(b1-3)GlcNAc,0.986
"SiiE (Salmonella typhimurium), A0A0H3NVH0",glycan array binding signal (z-score),[2],-0.012
"BambL (Burhholderia ambifaria), Q0B4G1",glycan array binding signal (z-score),[2],0.713
AgI/IIC123-GFP (Streptococcus mutans),glycan array binding signal (z-score),Gal3S(b1-4)GlcNAc,-0.345
same,glycan array binding signal (z-score),[3],0.852
